Laboratory results from PubChem BioAssay AID651610 (Broad Institute, 2012).
Out of some 360,000 compounds screened, about 3,900 (1.1%) were called active. The full list was thinned out, with actives kept by preference. Values without a mark were called inactive.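 How the source made its calls: active means mean replicate inhibition score of at least 50 and every replicate individually at or above 50; inconclusive means only one of the two criteria met; inactive means mean below 50 and not all replicates reaching 50.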

Experiment: inhibitors of HIV-1 Env-driven cell-cell fusion, primary screen, HeLa-JRFL effector, CEM21 target cells, luciferase (AID 651610);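 further: 0% = plate neutral controls and 100% = maraviroc near 300 nM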
Conditions: hits give high values; at 16.7 µM unless noted

Compound	inhibition
CCC(=O)N1C[C@H](C)[C@@H](OC)CN(C)C(=O)c2cc(NC(=O)c3cnccn3)ccc2OC[C@@H]1C	-0.896%
Cc1cccc([C@@H]2[C@@H]3C(=O)N(Cc4ccccc4)C(=O)[C@@H]3[C@]3(Cc4ccc(Cl)cc4)C(=O)N(c4cccc(Cl)c4)C(=O)N23)c1	-14.5% [at 12.3 µM]
CCCN(C)C[C@H]1Oc2ncc(C#CC3CCCCC3)cc2C(=O)N([C@H](C)CO)C[C@@H]1C	18.3%
COc1ccc([Si](C)(C)[C@@H]2[C@@H](CCO)O[C@]3(C(=O)N(Cc4cccc(N5CCCCC5=O)c4)c4ccccc43)[C@H]2C)cc1	-10.1%
C[C@@H]1CCCCO[C@@H](CN(C)C(=O)Nc2ccc(C(F)(F)F)cc2)[C@H](C)CN([C@H](C)CO)C(=O)c2cc(NC(=O)C3CCCCC3)ccc2O1	14.1%
CC1(C)Cc2c(sc3nc(SCC(=O)NCc4ccccc4)n(-c4ccccc4)c(=O)c23)CS1	138% [at 12.3 µM] (active)
Cc1noc(C)c1NC(=O)Nc1cccc2c1O[C@@H](CN(C)CC1CCCCC1)[C@H](C)CN([C@@H](C)CO)C2=O	-120%
O=C(CN1CCOCC1)NCC[C@H]1CC[C@@H](NC(=O)Nc2ccc(Cl)cc2)[C@@H](CO)O1	2.67%
C[C@@H]1CCCCO[C@@H](CN(C)Cc2ccncc2)[C@@H](C)CN([C@@H](C)CO)C(=O)c2cc(NC(=O)Nc3ccc(F)cc3)ccc2O1	-4.96%
Cc1ccc(S(=O)(=O)Nc2ccc3c(c2)CC(=O)N([C@H](C)CO)C[C@@H](C)[C@H](CN(C)Cc2ccc(C(F)(F)F)cc2)O3)cc1	8.6%
C[C@H](CO)N1C[C@H](C)[C@H](CN(C)Cc2ccc(C(F)(F)F)cc2)OCCCC[C@H](C)Oc2ccc(NS(=O)(=O)c3ccc(Cl)cc3)cc2C1=O	18.4%
Cc1ccc(S(=O)(=O)N[C@H]2CC[C@@H](CC(=O)NCc3ccc(Cl)c(Cl)c3)O[C@H]2CO)cc1	16.7%
CS(=O)(=O)N(CC(=O)NC1CCCC1)Cc1ccc(F)cc1	12.4% [at 12.3 µM]
NC(Cc1ccccc1)c1csc(Nc2cc(Oc3ccccc3)ncn2)n1 (stereo not drawn)	-44.1% [at 12.3 µM]
CCN1C(=O)[C@H]2[C@@H](c3ccc(C)cc3)N3C(=O)N(c4cccc(Br)c4)C(=O)[C@@]3(CC)[C@H]2C1=O	82.7% [at 12.3 µM] (active)
O=C(CN1CCOCC1)Nc1ccc(NC(=O)CN2CCOCC2)c(Cl)c1	-13.8% [at 12.3 µM]
